Measurements reported in PubChem BioAssay (Tox21).
Inconclusive results are not listed. Active and inactive are the calls of the source. The call rests on the fitted dose curve; in most records, active means well fitted curve in the direction sought with a large enough effect in the repeat runs; inconclusive means weak or mixed curves; inactive means no such curve, though single readings can be large; an effect the other way counts as inactive or inconclusive.

Assay: qHTS assay to identify small molecule antagonists of the estrogen related receptor (ERR) signaling pathway - cell viability counter screen (AID 1224818);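 further: viability measured after 17.5 h of compound exposure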
Settings: ERR reporter cell line viability counter screen; series mostly up to 46.1 µM; viability change, negative = cytotoxic: at the top concentration
In short: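 In the same ERR cell assay, compound-treated wells (17.5 h, 37 C) were multiplexed with a fluorogenic viability reagent, CellTiter-Fluor, read after 30 min to flag cytotoxic substances.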
On the % scale 0 is the no-effect control and ±100 the full control effect; potency means the concentration at half of the fitted maximal effect.

| Compound | Potency | viability change, negative = cytotoxic |
| --- | --- | --- |
| CNc1ccc2oc(C[C@H]3O[C@@]4(CC[C@H]3C)O[C@H]([C@H](C)C(=O)c3ccc[nH]3)[C@H](C)C[C@H]4C)nc2c1C(=O)O | 10.6 µM (active) | – |
| Cc1[nH]c2ccc(O)cc2c1CCN | – | 9.5% (inactive) |
| NC(N)=Nc1ccc2[nH]c3c(c2c1)C[C@@]1(O)[C@H]2Cc4ccc(O)c5c4[C@@]1(CCN2CC1CC1)[C@H]3O5 | – | 3.63% (inactive) |
| Clc1ccc(N2CC3CCC(C2)N3)nn1 | – | 7.78% (inactive) |
| Nc1ccc(CCN2CCN(c3cccc(C(F)(F)F)c3)CC2)cc1 | – | -11.1% (inactive) |
| C[N+]1(C)CCc2cc3c(cc2[C@H]1[C@@H]1OC(=O)c2c1ccc1c2OCO1)OCO3 | – | 9.53% (inactive) |
| COc1cc(C(O)CN)ccc1O (configuration not stated) | – | 6.77% (inactive) |
| c1ccc2c(N3CCNCC3)cccc2c1 | – | 3.54% (inactive) |
| CC(=O)NBr | – | 0.669% (inactive) |
| CN1CCC(c2c[nH]c3ccc(O)cc23)CC1 | – | 10.1% (inactive) |
| CCCN(CCC)[C@@H]1CCc2ccc(O)cc2C1 | – | 7.08% (inactive) |
| CC(C)CC(NP(=O)(O)O[C@@H]1O[C@@H](C)[C@H](O)[C@@H](O)[C@H]1O)C(=O)NC(Cc1c[nH]c2ccccc12)C(=O)O (some centres not stated) | – | 13.2% (inactive) |
| CCCN(CCC)[C@@H]1CCc2cccc(O)c2C1 | – | 7.99% (inactive) |
| CCCN(CCC)[C@H]1CCc2c(F)ccc(O)c2C1 | – | -3.31% (inactive) |
| COc1ccc2c(c1)C13CCCCC1C(C2)N(C)CC3 (configuration not stated) | – | 8.44% (inactive) |
| O=C1/C(=C/c2ccccc2)C[C@@]2(O)[C@H]3Cc4ccc(O)c5c4[C@@]2(CCN3CC2CC2)[C@H]1O5 | 8.74 µM (active) | – |
| N[C@@H](Cn1oc(=O)[nH]c1=O)C(=O)O | – | 1.87% (inactive) |
| CC(C)(O)[C@@H]1[C@H]2OC(=O)[C@@H]1[C@]1(O)C[C@H]3O[C@]34C(=O)O[C@H]2[C@]14C (tested in a mixture with another compound) | – | 1.96% (inactive) |

Assay: qHTS assay to identify small molecule antagonists of the estrogen related receptor (ERR) signaling pathway (AID 1224819; further: nearly all actives have a fitted effect of over 50% in size;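 on activity change, negative = inhibition: luminescence from an ERR-driven luciferase reporter measured with One-Glo reagent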)
Settings: ERR reporter cell line, luciferase inhibition; series mostly up to 46.1 µM; activity change, negative = inhibition: at the top concentration
In short: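 qHTS in ERR cells, 2,000/well, 1536 format. Cpd (DMSO) added after 6 h settle, 18 h 37 C. One-Glo luminescence, 30 min RT.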

| Compound | activity change, negative = inhibition | Potency |
| --- | --- | --- |
| C[C@H](Cc1ccc2c(c1)OC(C(=O)O)(C(=O)O)O2)NC[C@H](O)c1cccc(Cl)c1 | 11.6% (inactive) | – |
| Cn1cnc(CCN)c1 | 10.9% (inactive) | – |
| CC(N)Cc1c[nH]c2ccc(O)cc12 (configuration not stated) | 6.35% (inactive) | – |
| COC(=O)N1CCN(C(=O)Cc2ccc(Cl)c(Cl)c2)C(CN2CCCC2)C1 (configuration not stated) | 6.03% (inactive) | – |
| COc1ccc2[nH]cc(CCN)c2c1 | 11.9% (inactive) | – |
| CC(=O)OCC1=C(C(=O)[O-])N2C(=O)[C@@H](NC(=O)CCC[C@@H](N)C(=O)[O-])[C@H]2SC1.[Zn+2] | 9.09% (inactive) | – |
| CCOC(=O)c1ncn2c1[C@@H]1CCCN1C(=O)c1cc(OC)ccc1-2 | -18.3% (inactive) | – |
| CCCN1CCc2cc(O)cc3c2[C@H]1Cc1ccc(O)c(O)c1-3 | 0.475% (inactive) | – |
| C#CCOC(=O)C1=CCCN(C)C1 | 45.7% (inactive) | – |
| NCc1cc(=O)[nH]o1 | 14.7% (inactive) | – |
| O=c1ccc2[nH]cc(C3=CCNCC3)c2[nH]1 | 2.64% (inactive) | – |
| Oc1ccc2c3c1O[C@H]1c4[nH]c5ccccc5c4C[C@@]4(O)C(C2)N(CC2CC2)CCC314 (some centres not stated) | -10.2% (inactive) | – |
| CNCCc1c[nH]c2ccc(O)cc12 | -6.87% (inactive) | – |
| C[C@H](N)Cc1cccc(C(F)(F)F)c1 | 11% (inactive) | – |
| O=C1CCCN1CC#CCN1CCCC1 | 14.3% (inactive) | – |
| Cc1sc2ccccc2c1CC1=NCCN1 | -9.66% (inactive) | – |
| NCC(CP(=O)(O)O)c1ccc(Cl)cc1 (configuration not stated) | 2.87% (inactive) | – |

| Compound | activity change, negative = inhibition | Potency |
| --- | --- | --- |
| O=C(O)[C@@H]1CCN1 | 14.2% (inactive) | – |
| CN1CCc2cccc(Cl)c2CC1 | 10.8% (inactive) | – |
| CC[C@@]1(O)C(=O)OCc2c1cc1n(c2=O)Cc2cc3ccccc3nc2-1 | – | 0.123 µM (active) |
| NC(CCP(=O)(O)O)C(=O)O (configuration not stated) | 9.49% (inactive) | – |
| CC(C)[C@H]1CN[C@H](C(=O)O)[C@H]1CC(=O)O | 11% (inactive) | – |
| CNc1ccc2oc(C[C@H]3O[C@@]4(CC[C@H]3C)O[C@H]([C@H](C)C(=O)c3ccc[nH]3)[C@H](C)C[C@H]4C)nc2c1C(=O)O | – | 2.37 µM (active) |
| Cc1[nH]c2ccc(O)cc2c1CCN | 6.19% (inactive) | – |
| NC(N)=Nc1ccc2[nH]c3c(c2c1)C[C@@]1(O)[C@H]2Cc4ccc(O)c5c4[C@@]1(CCN2CC1CC1)[C@H]3O5 | 22.9% (inactive) | – |
| Clc1ccc(N2CC3CCC(C2)N3)nn1 | 13.5% (inactive) | – |
| Nc1ccc(CCN2CCN(c3cccc(C(F)(F)F)c3)CC2)cc1 | – | 13.9 µM (active) |
| C[N+]1(C)CCc2cc3c(cc2[C@H]1[C@@H]1OC(=O)c2c1ccc1c2OCO1)OCO3 | 9.04% (inactive) | – |
| COc1cc(C(O)CN)ccc1O (configuration not stated) | 8.18% (inactive) | – |
| c1ccc2c(N3CCNCC3)cccc2c1 | 11.3% (inactive) | – |
| CC(=O)NBr | 11.4% (inactive) | – |
| CN1CCC(c2c[nH]c3ccc(O)cc23)CC1 | 11.5% (inactive) | – |
| CCCN(CCC)[C@@H]1CCc2ccc(O)cc2C1 | 3.79% (inactive) | – |
| CC(C)CC(NP(=O)(O)O[C@@H]1O[C@@H](C)[C@H](O)[C@@H](O)[C@H]1O)C(=O)NC(Cc1c[nH]c2ccccc12)C(=O)O (some centres not stated) | 18% (inactive) | – |
